The results in this text go back to PubChem BioAssay (Tox21).

A short description of assay [1]: qHTS assay to identify small molecule antagonists of the glucocorticoid receptor (GR) signaling pathway - cell viability counter screen (AID 720693). Also: nearly all actives have a fitted effect of over 55% in size. Also: potency is read from the fitted curve at half-maximal effect. On the technique in general: In qHTS, concentration-response curves come from the screen itself.
A short description of assay [2]: qHTS assay for identifying genotoxic compounds that show differential cytotoxicity against isogenic chicken DT40 cell lines with known DNA damage response pathways - Rev3 mutant cell line (AID 743014). Also: nearly all actives have a fitted effect of over 55% in size. Also: potency is read from the fitted curve at half-maximal effect.
Assay [3] in a line: qHTS assay for identifying genotoxic compounds that show differential cytotoxicity against isogenic chicken DT40 cell lines with known DNA damage response pathways - Rad54/Ku70 mutant cell line (AID 743015). Also: nearly all actives have a fitted effect of over 60% in size. Also: potency is read from the fitted curve at half-maximal effect.
Assay [4] can be described thus: qHTS assay to identify small molecule antagonists of the androgen receptor (AR) signaling pathway using the MDA cell line - cell viability counter screen (AID 743041; also: nearly all actives have a fitted effect of over 45% in size; also: potency is read from the fitted curve at half-maximal effect). The essentials: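 Using the breast carcinoma line MDA-kb2 AR-luc, test chemicals were co-incubated with R1881 for 16 h; CellTiter-Fluor reagent, added at 15.5 h, provided a fluorescence measure of live cells.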

Assay [5] can be described thus: qHTS assay to identify small molecule antagonists of the androgen receptor (AR) signaling pathway - cell viability counter screen (AID 743033; also: nearly all actives have a fitted effect of over 45% in size; also: potency is read from the fitted curve at half-maximal effect).
Assay [6] is described as follows: qHTS assay for identifying genotoxic compounds that show differential cytotoxicity against isogenic chicken DT40 cell lines with known DNA damage response pathways - wild type cell line (AID 743012). Also: nearly all actives have a fitted effect of over 60% in size. Also: potency is read from the fitted curve at half-maximal effect. The essentials:
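Endpoint: CellTiter-Glo luminescence, 30 min RT. Cells: wild type DT40, 300/well. Exposure: compounds in DMSO, 40 h, 37 C/5% CO2, after ~0.5 h pre-incubation.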

Assay [7] has as its target Androgen receptor (Homo sapiens) (UniProt P10275). Briefly: qHTS assay to identify small molecule agonists of the androgen receptor (AR) signaling pathway using the MDA cell line (AID 743040; also: nearly all actives have a fitted effect of over 20% in size). Particulars: MDA-kb2 AR-luc cells, MMTV luciferase, 16 h; activity change: at 70.3 µM (top of the series), stronger effect = higher value. An outline of the steps: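 Stable MMTV-luciferase reporter in MDA-kb2 cells; note the promoter carries GR as well as AR response elements. 16 h compound treatment, 37C, 0% CO2; ONE-Glo luminescence endpoint.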

Assay [8] shares this target. Briefly: qHTS assay to identify small molecule antagonists of the androgen receptor (AR) signaling pathway using the MDA cell line (AID 743042; also: nearly all actives have a fitted effect of over 55% in size). The essentials: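 Antagonist mode: compounds plus R1881 agonist added to MDA-kb2 AR-luc cells, incubated 16 h at 37C. Luciferase reporter luminescence quantified, with multiplexed CellTiter-Fluor readout for cell viability.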

For assay [9] the target is unchanged. Briefly: qHTS assay to identify small molecule antagonists of the androgen receptor (AR) signaling pathway (AID 743035; active = well fitted inhibition curve with a large enough effect in the signal ratio in the repeat runs, not every such curve was filed as active; the % refers to the signal ratio; also: potency is read from the fitted curve at half-maximal effect). An outline of the steps:
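R1881 agonist challenge of a HEK293 UAS-beta-lactamase AR reporter line in the presence of compound (16 h, 37C); signal taken as FRET fluorescence after 2 h with LiveBLAzer B/G substrate at room temperature.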

For assay [10] the target is unchanged. Briefly: qHTS assay to identify small molecule agonists of the androgen receptor (AR) signaling pathway (AID 743036; active = well fitted activation curve with a large enough effect in the signal ratio in the repeat runs, with a control signal flat, not every such curve was filed as active; the % refers to the signal ratio; also: potency is read from the fitted curve at half-maximal effect). An outline of the steps: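 Activation was read as beta-lactamase FRET signal from LiveBLAzer B/G substrate, added for 2 h at room temperature. Before that, GeneBLAzer AR-UAS-bla GripTite (HEK293) cells had 16 h compound exposure at 37C.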

Several values for one entry are separate records, joined by “and”; a condition that tells them apart may be missing. Equal values may be shown once. A number with no mark means an inactive call. Inconclusive results are not listed. Activity calls are given as the source filed them. Unless noted, calls follow the shape of the dose curve; as a rule, active = well fitted curve in the direction sought with a large enough effect in the repeat runs; inconclusive = weak or mixed curves; inactive = no such curve, though single readings can be large; an effect the other way counts as inactive or inconclusive.
% is scaled to controls: 0 for no effect and ±100 for the full control effect.

Androgen receptor (Homo sapiens), sequence (P10275 whole entry, looked up): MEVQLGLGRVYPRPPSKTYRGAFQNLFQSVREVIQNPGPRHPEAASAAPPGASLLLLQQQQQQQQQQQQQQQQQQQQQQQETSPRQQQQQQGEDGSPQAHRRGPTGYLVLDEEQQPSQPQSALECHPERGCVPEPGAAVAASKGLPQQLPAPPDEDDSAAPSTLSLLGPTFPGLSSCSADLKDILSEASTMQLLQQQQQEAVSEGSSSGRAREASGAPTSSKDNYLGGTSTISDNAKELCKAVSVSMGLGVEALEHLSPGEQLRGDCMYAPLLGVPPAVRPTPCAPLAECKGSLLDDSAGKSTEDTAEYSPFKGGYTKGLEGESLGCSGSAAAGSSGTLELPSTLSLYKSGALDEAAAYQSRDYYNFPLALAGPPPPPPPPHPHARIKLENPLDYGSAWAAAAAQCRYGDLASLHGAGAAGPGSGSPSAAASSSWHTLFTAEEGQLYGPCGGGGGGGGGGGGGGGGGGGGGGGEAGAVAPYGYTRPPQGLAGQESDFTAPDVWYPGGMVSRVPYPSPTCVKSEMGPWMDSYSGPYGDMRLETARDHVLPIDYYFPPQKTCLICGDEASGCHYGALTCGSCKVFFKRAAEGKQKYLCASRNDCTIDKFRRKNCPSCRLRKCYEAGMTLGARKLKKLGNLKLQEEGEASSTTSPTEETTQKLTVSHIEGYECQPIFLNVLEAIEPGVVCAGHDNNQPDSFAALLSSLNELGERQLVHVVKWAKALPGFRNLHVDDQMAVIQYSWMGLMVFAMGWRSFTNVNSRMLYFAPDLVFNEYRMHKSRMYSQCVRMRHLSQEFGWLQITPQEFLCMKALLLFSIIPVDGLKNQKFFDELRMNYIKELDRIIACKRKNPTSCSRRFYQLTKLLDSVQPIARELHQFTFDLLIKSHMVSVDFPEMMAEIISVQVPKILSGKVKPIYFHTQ

Take `CCCC[N+]1(C)[C@@H]2CC(OC(=O)[C@H](CO)c3ccccc3)C[C@H]1[C@@H]1O[C@@H]12` (some centres not stated): the Potency entry in assay [1], in assay [2], in assay [3] and in [4] was “inactive” each time.

In the case of `Nc1ccc2c(c1)Cc1ccccc1-2`, the Potency entry in assay [1] and in [5] was “inactive” in each case.

As to `O=[N+]([O-])/C=C/c1ccccc1`, the Potency entry in assay [4] was “inactive”.

Regarding `CCCCNC(=O)OCC#CI`, the Potency in assay [6] is 3.05 µM (active) and 611 nM (active); in [2], 1.36 µM (active) and 1.22 µM (active); in assay [5], 12.2 µM (active) and 19.5 µM (active); in assay [4], 60.8 µM (active).

As for `CCCN(CCC)C(=O)Cc1c(-c2ccc(Cl)cc2)nc2ccc(Cl)cn12`, the Potency result in assay [1], in assay [2], in assay [3], in [5] and in [4] was “inactive” each time.

With `O=C(O)CCCOc1ccc(Cl)cc1Cl`, the Potency result in assay [1], in [5], in [7], in assay [4] and in [8] was “inactive” throughout.

Turning to `CN1CC[C@]23c4c5ccc(O)c4O[C@H]2[C@@H](O)C=C[C@H]3[C@H]1C5`, the Potency entry in assay [1], in assay [5], in [9], in assay [7], in assay [4] and in assay [8] was “inactive” throughout.

`C=CC(C)(CCC=C(C)C)OC(=O)c1ccccc1N` (configuration not stated): the Potency entry in assay [1] and in [4] was “inactive” throughout.

Take `O=C(O)C(F)(F)C(F)(F)C(F)(F)C(F)(F)C(F)(F)C(F)(F)C(F)(F)C(F)(F)F`: the Potency entry in assay [1], in assay [2], in assay [3], in [5] and in [4] was “inactive” each time.

Regarding `CC(C)C1(C)N=C(c2ncccc2C(=O)O)NC1=O` (configuration not stated), the Potency result in assay [1], in assay [3] and in assay [4] was “inactive” each time.

Regarding `CC(C)(C)N(NC(=O)c1ccc(Cl)cc1)C(=O)c1ccccc1`, the Potency entry in assay [1], in assay [5], in [10], in [7], in assay [4] and in [8] was “inactive” in each case. Besides, in assay [3], the Potency is 43 µM (active).

As to `C#C[C@]1(O)CC[C@H]2[C@@H]3CCC4=CC(=O)CCC4=C3C=C[C@@]21CC`, the Potency in assay [6] was 10.6 µM (active); in assay [2] it was 13.3 µM (active); in assay [3], 13.3 µM (active). In addition, the Potency result in [4] was “inactive”.

For the compound `CCSCc1ccccc1OC(=O)NC`, the Potency result in [1], in assay [5] and in [4] was “inactive” throughout.

For the compound `CC(=O)NNc1ccccc1`, the Potency is 1.52 µM (active) in assay [6] and 2.15 µM (active) in assay [2]. The Potency result in [9], in assay [10], in [7], in assay [4] and in assay [8] was “inactive” in each case.

Turning to `NCCc1cc(O)c(O)cc1O`, the Potency entry in assay [1], in assay [5] and in assay [4] was “inactive” in each case. The Potency in assay [6] is 23.7 µM (active).

For `C[C@]12C=CC3=C4CCC(=O)C=C4CC[C@H]3[C@@H]1CC[C@@H]2O`, the Potency was 24.4 µM (active) in assay [1], 68.1 µM (active) in assay [2], 60.7 µM (active) in assay [3] and 2.7 nM (active) in [10]. In addition, the Potency entry in assay [5], in assay [4] and in assay [8] was “inactive” in each case. The activity change in assay [7] is 189% (active).

In the case of `Nc1cccc2ccccc12`, the Potency result in [1], in [5] and in assay [4] was “inactive” throughout.

As to `C[C@]12CC[C@H]3[C@@H](CCC4=CC(=O)CC[C@@H]43)[C@@H]1CC[C@@H]2OC(=O)CCc1ccccc1`, the Potency entry in assay [2], in assay [3], in [5] and in assay [4] was “inactive” each time.

As for `COC(=O)C1(O)c2ccccc2-c2ccccc21`, the Potency entry in assay [1], in [5], in assay [9], in assay [10], in assay [7] and in assay [4] was “inactive” each time. Also, the Potency result in assay [8] was “inactive”.

In the case of `COc1ccc2c(c1OC)C(=O)O[C@H]2[C@@H]1c2cc3c(cc2CCN1C)OCO3`, the Potency entry in assay [1], in [2], in [3], in assay [5], in assay [9] and in assay [10] was “inactive” in each case. The Potency entry in assay [7], in [4] and in [8] was “inactive” in each case.

Take `CCOP(=S)(S)OCC`: the Potency entry in assay [1], in assay [2], in assay [3], in [5], in [9] and in assay [7] was “inactive” each time. Also, the Potency entry in assay [4] and in assay [8] was “inactive” in each case.

For `Cc1cccc(C)c1NC1=NCCCS1`, the Potency entry in [1], in assay [2] and in [4] was “inactive” in each case.

Take `[Cl-].[Cl-].[Hg+2]`: the Potency was 841 nM (active) and 3.84 µM (active) and 193 nM (active) in [6]; 2.66 µM (active) and 1.92 µM (active) and 386 nM (active) in [2]; 9.52 µM (active) and 1.54 µM (active) and 9.77 µM (active) in assay [5].

As for `CCOc1cccc(C2(N3CCN(c4ccccc4)CC3)CCC(C)CC2)c1` (configuration not stated), the Potency entry in assay [1], in [6], in assay [5] and in assay [4] was “inactive” each time.

Turning to `O=S(=O)(c1ccccc1)c1ccccc1`, the Potency result in assay [1], in assay [2], in assay [3], in assay [5] and in assay [4] was “inactive” throughout.

Regarding `O=P(OCC(Br)CBr)(OCC(Br)CBr)OCC(Br)CBr` (configuration not stated), the Potency is 41.1 µM (active) in assay [6]; 55.2 µM (active) and 20.6 µM (active) in assay [2]; 25.9 µM (active) in assay [3]; 14 µM (active) in assay [9]. Moreover, the Potency entry in [10] and in assay [7] was “inactive” in each case.

Consider `C[N+](C)(C)CC1CO1` (configuration not stated), for which the Potency result in [1], in assay [9], in assay [10], in assay [7] and in [8] was “inactive” each time. Also, the Potency in assay [2] is 13.7 µM (active).

With `CC[N+]1(CCOC(=O)C(O)(c2ccccc2)c2ccccc2)CCCCC1`, the Potency result in [1] and in assay [4] was “inactive” each time.

Consider `CN(C1CCCCC1)C1CCCCC1`, for which the Potency entry in [1], in assay [5], in assay [9], in assay [10], in [7] and in [4] was “inactive” each time. For the same compound, the Potency entry in assay [8] was “inactive”. In addition, the Potency is 9.69 µM (active) in [2] and 17.2 µM (active) in assay [3].

For `CC(=O)OC(c1ccccc1)C(Cl)(Cl)Cl` (configuration not stated), the Potency result in assay [1] and in assay [2] was “inactive” each time.

Regarding `CCCCCCCCCCCCN(C)C`, the Potency entry in [6], in assay [2], in assay [3] and in [4] was “inactive” throughout.

Regarding `O=C(NC(=O)c1cc(F)c(F)cc1Cl)Nc1cc(F)ccc1N1CCC(C(=O)O)CC1`, the Potency result in [1], in [2], in assay [3], in assay [5] and in assay [4] was “inactive” throughout.

With `CC(C)c1ccc(OP(=O)(Oc2ccc(C(C)C)cc2)Oc2ccc(C(C)C)cc2)cc1`, the Potency entry in assay [1] and in assay [5] was “inactive” each time. The Potency in assay [2] was 61.6 µM (active) and 27.3 µM (active).

In the case of `C[C@H]1[C@@H]2Cc3ccc(O)cc3[C@@]1(C)CCN2C`, the Potency entry in assay [1], in assay [5] and in assay [4] was “inactive” in each case.

Consider `NC(=S)c1c(Cl)cccc1Cl`, for which the Potency entry in [1], in assay [5] and in [4] was “inactive” in each case.

As to `C=CCc1ccc(OC(=O)Cc2ccccc2)c(OC)c1`, the Potency result in assay [1], in [5] and in assay [4] was “inactive” throughout.
